An excerpt weighted towards active compounds, which were near 9.2% of everything screened.
HTT ATP protect = cytoprotection in Huntington HTT-Q103 PC12 cell model; PC12 HTT-Q103 induced, cytoprotection, ATP luminescence, 40 h; Potency, µM (highest dose often 56.4 µM), inactives show cytoprotection (ATP increase), actives largely listed as activators; actives 0.14% (n = 230,000); AID 1471; active = well fitted curve in the direction sought with a large enough effect; inconclusive = small, poorly fitted or top-dose-only effect, or another doubt; inactive = no such curve, though single readings can be large; an effect the other way counts as inactive or inconclusive; note: % of control where 0% means no effect; nearly all actives have a fitted effect of over 45% in size
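ATP quantification (ATPlite) reports survival of PC12 cells in which tebufenozide, 100 nM final, switches on Htt exon 1 with 103 glutamines linked to GFP; compounds are titrated.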
HTT aggregate = mutant huntingtin aggregation inhibition | PC12 HttQ103-GFP aggregates, Acumen cytometry, 40 h | Potency, µM (titrated, usually from 46.1 µM), without a hit: at the highest dose activity change, negative = inhibition, actives largely listed as inhibitors | actives 1.1% (n = 220,000) | AID 1688; active = well fitted curve in the direction sought with a large enough effect; inconclusive = small, poorly fitted or top-dose-only effect, or another doubt; inactive = no such curve, though single readings can be large; an effect the other way counts as inactive or inconclusive; note: % is set by controls: 0 for no effect and ±100 for the full control effect; nearly all actives have a fitted effect of over 60% in size
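Ecdysone-promoter PC12 model expressing HTT exon 1 Q103 fused to GFP, induced by tebufenozide at 100 nM final. Compounds titrated; aggregates sized 1–25 µm scored on a 488 nm laser cytometer.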
HPGD inh = HPGD (human) dehydrogenase inhibition | P15428 | purified HPGD, NADH fluorescence kinetic, PGE2 substrate | Potency, µM, without a hit: at the highest dose activity change, negative = inhibition, hits mostly inhibitors | actives 4.3% (n = 150,000) | AID 894; note: % is set by controls: 0 for no effect and ±100 for the full control effect
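20 nM HPGD preincubated 15 min at room temperature with compound in 50 mM Tris-HCl pH 8, 0.01% Tween 20. Started with 1 mM NAD+ and 30 uM prostaglandin E2; NADH fluorescence (360/450 nm) read 5 times over 30-s intervals, last minus first.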
ALDH1A1 block = blocks purified human ALDH1A1 activity; P00352; Purified ALDH1A1, NADH fluorescence, propionaldehyde substrate; Potency, µM (doses to about 75.3 µM), inactives show at the highest dose activity, negative = inhibition, most hits filed as inhibitors; actives 7.3% (n = 220,000); AID 1030;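 note: plate controls were no enzyme wells and a reference inhibitor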
Lamin A splicing = modulators of lamin A splicing. Potency, µM (series often up to 46.1 µM), without a hit: at the highest dose ratio change, negative = inhibition, most hits filed as inhibitors. HeLa LMNA splicing GFP/RFP minigene ratio, 48 h. actives 0.01% (n = 200,000); active = well fitted inhibition curve with a large enough effect in the signal ratio, with a control signal flat, not every such curve was filed as active; inconclusive = small, poorly fitted or top-dose-only effect, or effect the other way, or a change in a side signal; the % refers to the signal ratio; note: % is set by controls: 0 for no effect and ±100 for the full control effect
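S3 HeLa cells stably expressing lamin A-EGFP splicing minigene plus DsRed2, 600 cells/well, 48 h compound exposure at 37C. Laser-scanning cytometry; analysed as GFP (500-530 nm)/RFP (575-640 nm) total intensity ratio; 0.5% DMSO vehicle.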
JMJD2E inh = JMJD2E (human) inhibition | B2RXH2 | JMJD2E catalytic domain, FDH-coupled NADH fluorescence (FDH is formaldehyde dehydrogenase) | Potency, µM (top dose mostly 57.1 µM), for inactives: top-dose activity change, negative = inhibition, hits mostly inhibitors | actives 1.6% (n = 230,000);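 note: 0% = wells with enzyme and -100% = buffer wells without enzyme; nearly all actives have a fitted effect of over 50% in size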
Target sequence (B2RXH2 1-337 limits assumed): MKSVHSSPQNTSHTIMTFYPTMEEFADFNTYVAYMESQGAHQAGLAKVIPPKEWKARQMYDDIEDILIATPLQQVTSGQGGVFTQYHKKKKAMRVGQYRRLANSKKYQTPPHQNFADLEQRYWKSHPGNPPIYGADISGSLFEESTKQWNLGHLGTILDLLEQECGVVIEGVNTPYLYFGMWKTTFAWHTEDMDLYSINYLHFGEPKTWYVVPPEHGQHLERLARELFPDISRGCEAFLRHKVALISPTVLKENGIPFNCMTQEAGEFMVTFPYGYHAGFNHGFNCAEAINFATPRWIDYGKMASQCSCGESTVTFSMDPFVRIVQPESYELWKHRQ
The depositor's hits bear a star; ? = inconclusive; . = no result given; ! = not confirmed by another sample; [ ] = another dose, or the depositor's remark. Unless noted, calls come from the whole dose curve; as a rule, active = well fitted inhibition curve with a large enough effect (not every such curve was filed as active); inconclusive = small, poorly fitted or top-dose-only effect, or another doubt; inactive = no such curve, though single readings can be large or run the other way. Potency is the fitted concentration of half-maximal effect.

SMILES	HTT ATP protect	HTT aggregate	HPGD inh	ALDH1A1 block	Lamin A splicing	JMJD2E inh
CC(=O)OCC1OC(c2ccc3c(c2)OCO3)C=CC1OC(C)=O (stereo not drawn)	-72%[10 µM]	.	.	-3%[13.5 µM]	.	.
CN1CCN(c2ccc([N+](=O)[O-])cc2/C=N/NC(=O)c2cccc([N+](=O)[O-])c2)CC1	.	9%	-17%	20µM*	-7%	-5%
COc1cccc(Cn2c(=O)cnc3cnc(N4CCOCC4)nc32)c1	-64%	.	?	?	.	.
COCCn1nnnc1C(c1cc2cc(C)ccc2[nH]c1=O)N1CCCCCC1 (stereo not drawn)	-8%	3%	-19%	25µM*	4%	?
O=C(NCc1ccccc1F)C(=O)NCC(c1ccc2c(c1)OCO2)N1CCOCC1 (stereo not drawn)	.	.	.	.	7%[46 µM]	.
O=C(Nc1c2c(nn1-c1ccc(Cl)cc1)CS(=O)(=O)C2)c1ccccc1F	.	.	.	.	-10%[46 µM]	.
O=c1[nH]c2cc([N+](=O)[O-])c([N+](=O)[O-])cc2[nH]c1=O	8%	-11%[9.22 µM]	32µM*!	1%	?	-7%
Cc1noc(C)c1C(=O)N1CCC2(CC1)Oc1ccc(F)cc1C(=O)C21CC(c2ccc(Cl)cc2)=NO1 (stereo not drawn)	12%[10 µM]	20%[9.22 µM]	.	.	.	2%
COc1ccccc1N1CCN(CC(=O)Nc2ccc(C)c(F)c2)CC1	-23%	?	-15%	14µM*	?	-14%
O=C(NCCNc1ccc([N+](=O)[O-])cc1C(F)(F)F)c1ccccc1	39%[10 µM]	?	-26%	10µM*	?	-4%
COC(=O)[C@@]1(Cc2ccc(F)cc2)[C@H]2c3cc(C(=O)N4CCCC4)n(Cc4cccc5ccccc45)c3C[C@H]2CN1C(=O)c1ccccc1	?	.	-11%	-4%	.	-8%
CCCn1nc(C(=O)Nc2cccc(C(=O)OC)c2)c2ccccc2c1=O	4%	25%	-12%	4.5µM*	?	2%
CN(Cc1ccccc1)c1ncnc(N)c1[N+](=O)[O-]	-11%[10 µM]	-32%[9.22 µM]	.	2%	?	-2%
COc1ccc(C(=O)N2CCc3cc(OC)c(OC)cc3C2COc2ccccc2OC)cc1 (stereo not drawn)	.	.	.	.	-2%[46 µM]	.
CCCCSc1nnc([C@H](C)NC(=O)OC(C)(C)C)o1	1%[10 µM]	1%	-30%	22µM*	4%	9%
Cc1oc(-c2ccc(Cl)cc2)cc1-c1nn2c(-c3ccoc3C)nnc2s1	4%	-4%	25µM*	20µM*	12%	-1%
Cc1ccc2nc(SCc3nnc(-c4cccs4)o3)[nH]c2c1	-30%[10 µM]	7%[9.22 µM]	32µM*	22µM*	-2%	-4%
COc1ccc(C(=O)NC(=S)Nc2nc(C)c(C(=O)N(C)C)s2)cc1	-6%	20%	-16%	?	-1%	4%
N#C/C(=N\Nc1cccc([N+](=O)[O-])c1)C(=O)c1ccc(Br)cc1	.	1.8µM*	.	22µM*	.	-3%
C=C(C)C(=O)c1cccs1	-1%	.	-7%	-2%	.	5%
COC(=O)c1c(C)[nH]c(C)c1-c1ccccc1Cl	-15%	8.9µM*	-22%	-13%	?	3%
COc1ccccc1-c1nc(N2CCOCC2)c2ccccc2n1	-43%	.	.	2%	1%	.
N#C/C(=C\c1ccc(N2CCOCC2)o1)C(=O)NCC1CCCO1 (stereo not drawn)	-46%[10 µM]	-4%[9.22 µM]	.	0%	-12%[46 µM]	?
CC(C)Sc1nc2ncnc(N)c2[nH]1	-43%	-21%	.	10%	5%[46 µM]	0%
O=C(O)c1nc2cc(Cl)c(Cl)cc2[nH]c1=O	.	.	-9%	-4%	?	-10%
